# Measured values: PubChem BioAssay (NCATS)
# Inconclusive results are not listed. Entries that show only a call come without a potency. The source made the active and inactive calls. The call rests on the fitted dose curve; in most records, active means well fitted inhibition curve with a large enough effect; inconclusive means small, poorly fitted or top-dose-only effect; inactive means flat fitted curve, though single readings scatter.
# Target: Voltage-gated inwardly rectifying potassium channel KCNH2 (Homo sapiens) (UniProt Q12809)
# Sequence (Q12809 whole entry, looked up): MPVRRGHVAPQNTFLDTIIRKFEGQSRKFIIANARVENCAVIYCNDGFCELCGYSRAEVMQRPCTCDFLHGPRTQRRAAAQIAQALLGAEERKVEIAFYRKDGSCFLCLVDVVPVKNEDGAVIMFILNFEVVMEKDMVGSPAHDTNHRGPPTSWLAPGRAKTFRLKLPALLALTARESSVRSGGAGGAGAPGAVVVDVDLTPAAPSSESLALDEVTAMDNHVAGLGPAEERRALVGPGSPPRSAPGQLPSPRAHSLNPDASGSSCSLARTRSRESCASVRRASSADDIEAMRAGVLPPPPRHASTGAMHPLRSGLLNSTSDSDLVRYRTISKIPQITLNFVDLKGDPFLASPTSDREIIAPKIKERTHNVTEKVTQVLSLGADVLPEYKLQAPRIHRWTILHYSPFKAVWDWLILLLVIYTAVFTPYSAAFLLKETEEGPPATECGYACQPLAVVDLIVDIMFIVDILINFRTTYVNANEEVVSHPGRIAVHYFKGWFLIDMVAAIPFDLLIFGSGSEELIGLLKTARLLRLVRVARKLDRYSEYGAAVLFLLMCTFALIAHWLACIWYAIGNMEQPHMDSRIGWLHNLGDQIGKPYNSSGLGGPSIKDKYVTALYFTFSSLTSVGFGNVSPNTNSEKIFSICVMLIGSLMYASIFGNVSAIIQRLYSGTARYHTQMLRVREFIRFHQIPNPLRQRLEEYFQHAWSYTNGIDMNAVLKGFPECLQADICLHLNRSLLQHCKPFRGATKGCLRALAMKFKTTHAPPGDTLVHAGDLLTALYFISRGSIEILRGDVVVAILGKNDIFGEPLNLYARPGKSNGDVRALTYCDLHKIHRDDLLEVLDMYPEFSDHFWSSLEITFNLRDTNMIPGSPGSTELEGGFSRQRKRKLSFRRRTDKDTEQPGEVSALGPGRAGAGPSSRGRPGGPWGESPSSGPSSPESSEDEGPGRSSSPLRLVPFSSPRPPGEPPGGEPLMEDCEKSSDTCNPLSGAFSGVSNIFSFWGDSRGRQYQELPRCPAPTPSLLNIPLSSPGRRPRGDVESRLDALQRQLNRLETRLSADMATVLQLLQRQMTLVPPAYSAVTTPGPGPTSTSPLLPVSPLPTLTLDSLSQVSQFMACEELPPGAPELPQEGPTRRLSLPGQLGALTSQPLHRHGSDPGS
# Experiment: qHTS Assay for Small Molecule Inhibitors of the Human hERG Channel Activity (AID 588834);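 further: lower thallium flux fluorescence means stronger hERG block; nearly all actives have a fitted effect of over 50% in size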
# Conditions: U2OS BacMam hERG, FluxOR thallium flux fluorescence; series mostly up to 46.1 µM
# How it was run: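 In hERG-transduced U2OS cells, dye-loaded for 1 hr at room temperature in dark, test compounds incubated 10 min at 37 °C before thallium stimulation. AC50 values derived by Hill modelling of concentration-response.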
# Potency means the concentration at half of the fitted maximal effect.
row,Compound,Potency
1,O=C1c2cccc3c2[C@H](CCC3)CN1[C@@H]1CN2CCC1CC2,12.6 µM (active)
2,NC(N)=NN=C(/C=C/c1ccc([N+](=O)[O-])o1)/C=C/c1ccc([N+](=O)[O-])o1,0.0891 µM (active)
3,CN(C)CCOC(=O)C(c1ccccc1)C1(O)CCCC1 (stereo not given),inactive
4,C[C@H]1[C@H]2CC[C@H]3[C@@H]4CC=C5C[C@@H](N(C)C)CC[C@]5(C)[C@H]4CC[C@]23CN1C,inactive
5,C[C@@H](O)[C@H]1C(=O)N2C(C(=O)O)=C([C@H]3CCCO3)S[C@H]12,inactive
6,C#C[C@]1(O)CC[C@H]2[C@@H]3[C@H](C)CC4=C(CCC(=O)C4)[C@H]3CC[C@@]21C,inactive
7,CC(=C(CCOC(=O)C(C)C)SSC(CCOC(=O)C(C)C)=C(C)N(C=O)Cc1cnc(C)nc1N)N(C=O)Cc1cnc(C)nc1N,inactive
8,CC(CNC1CCCCC1)OC(=O)c1ccccc1 (stereo not given),inactive
9,CCN(CC)CCOC(=O)C(Cc1cccc2ccccc12)CC1CCCO1 (stereo not given),7.94 µM (active)
10,COc1ccc(S(=O)(=O)N2c3ccc(Cl)cc3[C@@](O)(c3ccccc3Cl)[C@H]2C(=O)N2CCC[C@@H]2C(N)=O)cc1OC,inactive
11,NS(=O)(=O)c1cc2c(cc1Cl)NC(CC1CCCC1)NS2(=O)=O (stereo not given),inactive
12,CCCCC(CC)CN1CN(CC(CC)CCCC)CC(C)(N)C1 (stereo not given),4.47 µM (active)
13,O=[N+]([O-])c1ccc(/C=N\O)o1,inactive
14,C[C@@]12C(=O)OC(=O)[C@]1(C)C1CCC2O1,inactive
15,CC(C)(C)NCC(O)COc1cccc2c1C[C@H](O)[C@H](O)C2 (stereo not given in full),inactive
16,Cc1cn([C@H]2C[C@H](F)[C@@H](CO)O2)c(=O)[nH]c1=O,inactive
17,CC(=O)OCC1=C(C(=O)O)N2C(=O)[C@@H](NC(=O)CSc3ccncc3)[C@H]2SC1,inactive
18,OC[C@H]1O[C@@H](Oc2ccc(O)cc2)[C@H](O)[C@@H](O)[C@@H]1O,inactive

row,Compound,Potency
1,CCC1NC(=O)c2cc(S(N)(=O)=O)c(Cl)cc2N1 (stereo not given),inactive
2,CC(O)Cn1cnc2c1c(=O)n(C)c(=O)n2C (stereo not given),inactive
3,CCO[C@@H]1O[C@H](C(COCc2ccccc2)OCc2ccccc2)[C@H](OCc2ccccc2)[C@H]1O (stereo not given in full),inactive
4,C=C1c2cccc(O)c2C(O)=C2C(=O)[C@]3(O)C(O)=C(C(N)=O)C(=O)[C@@H](N(C)C)[C@@H]3[C@@H](O)[C@H]12,inactive
5,O=C(N/N=C/c1ccc([N+](=O)[O-])o1)c1ccc(O)cc1,inactive
6,CCN1CCCC(OC(=O)C(c2ccccc2)c2ccccc2)C1 (stereo not given),7.94 µM (active)
7,N#C/C(=C1\SCC(c2ccccc2Cl)S1)n1ccnc1 (stereo not given),inactive
8,CC(C)n1c(/C=C/[C@@H](O)C[C@@H](O)CC(=O)O)c(-c2ccc(F)cc2)c2ccccc21,inactive
9,CO[C@H]1C=CO[C@@]2(C)Oc3c(C)c(O)c4c(O)c(c(/C=N/N5CCN(C)CC5)c(O)c4c3C2=O)NC(=O)/C(C)=C\C=C[C@H](C)[C@H](O)[C@@H](C)[C@@H](O)[C@@H](C)[C@H](OC(C)=O)[C@@H]1C,inactive
10,O=C1OC2(c3ccccc31)c1cc(Br)c(O)c(Br)c1Oc1c2cc(Br)c(O)c1Br,5.62 µM (active)
11,CCCCN1C[C@H](O)[C@@H](O)[C@H](O)[C@H]1CO,inactive
12,CC[C@]12CCCN3CCc4c(n(c5ccccc45)C(=O)C1)[C@@H]32,0.447 µM (active)
13,CC(C(=O)O)c1cccc(Oc2ccccc2)c1 (stereo not given),inactive
14,CCN[C@@H]1C[C@H](N)[C@@H](OC2OC(CN)=CCC2N)[C@H](O)[C@H]1O[C@H]1OC[C@](C)(O)[C@H](NC)[C@H]1O (stereo not given in full),inactive
15,C[C@H]1O[C@@H](O[C@H]2CC[C@@]3(C)[C@H](CC[C@@H]4[C@@H]3C[C@@H](O)[C@]3(C)[C@@H](C5=CC(=O)OC5)CC[C@]43O)C2)C[C@H](O)[C@@H]1O[C@H]1C[C@H](O)[C@H](O[C@H]2C[C@H](O)[C@H](O[C@@H]3O[C@H](CO)[C@@H](O)[C@H](O)[C@H]3O)[C@@H](C)O2)[C@@H](C)O1,inactive
16,CCCCCCCCCCC[C@@H](C[C@@H]1OC(=O)[C@H]1CCCCCC)OC(=O)[C@H](CC(C)C)NC=O,inactive
17,CCC(Cc1c(I)cc(I)c(N)c1I)C(=O)O (stereo not given),inactive
